Data as given in PubChem BioAssay (NCATS).
Records with an inconclusive call do not appear. Active and inactive are the calls of the source. Calls come from the whole dose curve; as a rule, active = well fitted cell-killing curve with a large enough effect; inconclusive = small, poorly fitted or top-dose-only effect, or effect the other way; inactive = no such curve, though single readings can be large or run the other way.

Assay: Quantitative High-Throughput drug screen in 47 multiple myeloma cell lines against the NCATS MIPE library collection: KMS28BM_JCRB cell viability assay (AID 1919874); note: nearly all actives have a fitted effect of over 35% in size
Details: CellTiter-Glo ATP, 48 h; series mostly up to 45.8 µM
Method in brief: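 Myeloma cells (500/well) treated with MIPE 4.0 compounds for 48 h at 37 °C, 5% CO2. Viability read as ATP via CellTiter-Glo luminescence after 5 min at RT; DMSO-only wells = 100%, media-only = 0% viability.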
Potency is the fitted concentration of half-maximal effect.

| SMILES | Potency |
| --- | --- |
| COc1ccc(C=Cc2cc(OC)c(OC)c(OC)c2)cc1NC(=O)[C@H](N)CO | 11.8 nM (active) |
| CCN(CC)Cc1ccc2cc(COC(=O)Nc3ccc(C(=O)NO)cc3)ccc2c1 | 418 nM (active) |
| CC(=O)OCC(=O)[C@@]1(O)CC[C@H]2[C@@H]3CCC4=CC(=O)CC[C@]4(C)[C@@H]3C(=O)C[C@@]21C | inactive |
| COc1ccc2c(c1OC)C(=O)OC2[C@H]1c2c(cc3c(c2OC)OCO3)CCN1C (some centres undefined) | 20.9 nM (active) |
| COc1cccc2c1C(=O)c1c(O)c3c(c(O)c1C2=O)C[C@@](O)(C(C)=O)C[C@H]3O[C@H]1C[C@H](N)[C@H](O)[C@H](C)O1 | 29.6 nM (active) |
| CCOC(=O)N1CCN([N+]([O-])=NOc2ccc([N+](=O)[O-])cc2C#N)CC1 | 935 nM (active) |
| C[C@H]1O[C@H](O[C@H]2[C@H](O)[C@@H](O)[C@@H](O[C@H]3[C@H](O)[C@@H](O)C(O)O[C@H]3CO)O[C@H]2CO)[C@H](O)[C@@H](O)[C@H]1N[C@H]1C=C(CO)[C@@H](O)[C@H](O)[C@@H]1O (some centres undefined) | inactive |
| OC[C@H]1OC(O)C[C@@H](O)[C@H]1O (some centres undefined) | inactive |
| COc1ccc(S(=O)(=O)Nc2cccnc2Nc2ccc(O)cc2)cc1 | 33.2 nM (active) |
| CC(=O)N[C@H]1[C@@H]([C@H](O)[C@H](O)CO)OC(C(=O)O)=C[C@@H]1N=C(N)N | inactive |
| COc1cc(C)c(C=CC(C)=CC=CC(C)=CC(=O)O)c(C)c1C | inactive |
| CCCCCCCCc1ccc(CCC(N)(CO)CO)cc1 | 7430 nM (active) |
| C[C@H](CCC(=O)O)[C@H]1CCC2C3C[C@H](O)[C@@H]4C[C@H](O)CC[C@]4(C)C3CC[C@@]21C (some centres undefined) | inactive |
| COc1cc2c(Nc3ccc(Cl)c(Cl)c3F)ncnc2cc1OCC1C[C@@H]2CN(C)C[C@H]2C1 | 8330 nM (active) |
| COC(=O)[C@H](CCCN=C(N)N)NS(=O)(=O)c1ccc(C)cc1 | inactive |
| C[N+](C)([O-])CCNc1ccc(NCC[N+](C)(C)[O-])c2c1C(=O)c1c(O)ccc(O)c1C2=O | inactive |
| CCOC(=O)[C@H](CCc1ccccc1)N[C@@H](C)C(=O)N1[C@@H](C(=O)O)C[C@H]2CCC[C@@H]21 | 5900 nM (active) |

| SMILES | Potency |
| --- | --- |
| Oc1ccc(-c2ccc(-c3cc(Nc4cccc(CNC5CC5)c4)n[nH]3)cc2)c(O)c1 | 1320 nM (active) |
| C=CCNC1=C2C[C@@H](C)C[C@H](OC)[C@@H](O)[C@@H](C)C=C(C)[C@H](OC(N)=O)[C@@H](OC)C=CC=C(C)C(=O)NC(=CC1=O)C2=O | 662 nM (active) |
| CC(C)(O)Cn1c(NC(=O)c2ccc(-c3cn[nH]c3)s2)nc2cc(CN3CCOCC3)ccc21 | 743 nM (active) |
| CCCc1nc(C(C)(C)O)c(C(=O)O)n1Cc1ccc(-c2ccccc2-c2nn[nH]n2)cc1 | inactive |
| COc1cc(OC)cc(-c2ccc3ncc4ccc(=O)n(-c5ccc(N6CCNCC6)c(C(F)(F)F)c5)c4c3c2)c1 | 4690 nM (active) |
| CC1=C(C(=O)Nc2cc3cn[nH]c3cc2F)C(c2ccc(Cl)cc2F)N=C(c2ccnc(Cl)c2)N1 (centres undefined) | 23500 nM (active) |
| CN(C)CCN1C(=O)c2cccc3cc(N)cc(c23)C1=O | 16600 nM (active) |
| COc1cc(C)c(Sc2cnc(NC(=O)c3ccc(CNC(C)C(C)(C)C)cc3)s2)cc1C(=O)N1CCN(C(C)=O)CC1 (centres undefined) | 13200 nM (active) |
| CCNC(=O)Nc1ccc(-c2nc3c(c(N4CCOC[C@H]4C)n2)CCN(C2COC2)C3)cc1 | 526 nM (active) |
| CON=C(C(=O)N[C@@H]1C(=O)N2C(C(=O)O)=C(Cn3ccc(=N)n3CCO)CS[C@H]12)c1csc(N)n1 | inactive |
| COC[C@H](NC(=O)c1cnc(C)s1)C(=O)N[C@@H](COC)C(=O)N[C@@H](Cc1ccccc1)C(=O)[C@@]1(C)CO1 | 41.8 nM (active) |
| COc1cccc2c1C(=O)c1c(O)c3c(c(O)c1C2=O)C[C@@](O)(C(=O)CO)C[C@@H]3O[C@H]1C[C@H](N)[C@H](OC2CCCCO2)[C@H](C)O1 (some centres undefined) | 1660 nM (active) |
| Nc1cccc2c1C(=O)N(C1CCC(=O)NC1=O)C2=O (centres undefined) | inactive |
| O=c1ccn([C@@H]2O[C@H](CO)[C@H](O)[C@@H]2F)c(=O)[nH]1 | inactive |
| Cn1cc(CNCC2CCN(c3ncc(C(=O)NO)cn3)CC2)c2ccccc21 | 18.7 nM (active) |
| CC(=O)NCC(=O)N1[C@H]2CC[C@H]1c1cc(Nc3ncc(C(F)(F)F)c(NC4CCC4)n3)ccc12 | 3320 nM (active) |
| CC(C)N(CC[C@H](c1ccccc1)c1cc(CO)ccc1O)C(C)C | 1050 nM (active) |
